The panel holds about 79,000 compounds, 15% with a hit somewhere; the sample as a whole holds those more often. Unmarked numbers belong to inactive results. Active and inactive are the calls of the source. Rule as the data show it: active = growth inhibition above about 70%; inactive = the rest.
Legend:
[1] = NCI Yeast Anticancer Drug Screen. Data for the rad50 strain (AID 155);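 also: 0% = growth of vehicle-only cultures of the same strain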; details: S. cerevisiae rad50 strain growth inhibition; at 50.0 µM; active compounds read high
How it was run: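 Readout: growth inhibition relative to vehicle-treated cultures. Compound exposure was carried out in a genetically defined yeast strain deficient in DNA damage repair.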

[2] = NCI Yeast Anticancer Drug Screen. Data for the mec2-1 strain (AID 157); details: S. cerevisiae mec2-1 strain, at 50.0 µM, active compounds read high
How it was run: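 Readout is yeast growth inhibition, normalised to vehicle-treated controls, in the mec2-1 strain exposed to compound.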

[3] = NCI Yeast Anticancer Drug Screen. Data for the sgs1 mgt1 strain (AID 161);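 also: 0% = growth of cultures given vehicle only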; details: S. cerevisiae sgs1 mgt1 strain, at 50.0 µM, active compounds read high
How it was run: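 Compounds are added to genetically altered yeast, and growth is compared with cultures given vehicle alone to give percent inhibition.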

[4] = NCI Yeast Anticancer Drug Screen. Data for the cln2 rad14 strain (AID 165);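 also: 0% = growth equal to vehicle treated cultures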; details: S. cerevisiae cln2 rad14 strain, at 50.0 µM, active compounds read high
How it was run: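 Relative to vehicle controls, growth inhibition of compound-treated cln2 rad14 yeast was recorded.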

[5] = NCI Yeast Anticancer Drug Screen. Data for the bub3 strain (AID 167); details: S. cerevisiae bub3 mutant strain, at 50.0 µM, active compounds read high
How it was run: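 Readout: yeast growth inhibition, expressed relative to vehicle-only wells. The test organism is a mutant strain from a panel with lesions in DNA repair or checkpoint genes.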

[6] = NCI Yeast Anticancer Drug Screen. Data for the mlh1 rad18 strain (AID 175); details: S. cerevisiae mlh1 rad18 strain growth inhibition; at 50.0 µM; active compounds read high
How it was run: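 Test agents were incubated with a yeast strain of defined genotype (DNA damage repair defect). Inhibition of growth was derived by comparison with vehicle-exposed cultures.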

| Structure (SMILES) | growth inhibition [1] | growth inhibition [2] | growth inhibition [3] | growth inhibition [4] | growth inhibition [5] | growth inhibition [6] |
| --- | --- | --- | --- | --- | --- | --- |
| O=S1c2ccccc2NC(c2ccc3ccccc3c2)CC1c1ccccc1 (stereo unspecified) | -46.2% | -22.1% | -6.75% | 1.9% | 5.05% | -18.2% |
| COc1ccc(/C=C/C(=O)C(CN(C)C)CN(C)C)cc1OC | -0.95% | -6.7% | -25.2% | -4.8% | -6.55% | -16.4% |
| NC(CC(=O)N/C=N/C(=O)O)C(=O)O (stereo unspecified) | -5.85% | 5.45% | -17.2% | 4.4% | 6.45% | -7.75% |
| CC(=O)OCC(C)CCC(C)COC(C)=O (stereo unspecified) | -22.2% | -9.4% | -21.8% | -11.4% | 0.45% | -31.6% |
| COc1nc(NC2OCC(OC(C)=O)C(OC(C)=O)C2OC(C)=O)c(N=C(C)C(C)=O)c(=O)n1C (stereo unspecified) | 30.4% | 21.6% | 13.4% | 17.7% | -1.35% | 8.4% |
| Cc1ccc2cccc(OCC(=O)O)c2n1 | 5.7% | 13.4% | 6.1% | 3.45% | -8.45% | 13.3% |
| CC(C)(C)[Si](C)(C)OCCc1ccccc1C1CC2(S(=O)(=O)c3ccccc3)ON1CC2S(=O)(=O)c1ccccc1 (stereo unspecified) | 15.1% | -1.7% | -8.2% | -12.6% | 8.4% | 21.4% |
| Cc1ccc(O)c(C(=O)c2ccccc2C(=O)O)c1 | 15% | -11.9% | -6.95% | 44.4% | 4.9% | 22.4% |
| CC(=O)OC1=CC(=O)N(C(=O)c2ccccc2)C1 | -2.8% | -5.95% | -18.6% | -12.2% | 3.2% | -6.55% |
| CC1(S)CCC2CC1C2(C)C (stereo unspecified) | -15.7% | -54.1% | -35% | 4.95% | -27.4% | -12.1% |
| CC1=NN(C(=O)Cc2ccccc2)C(=O)/C1=C\c1ccccc1O | -10.1% | -39% | -43.2% | -5.7% | -26.2% | -39.9% |
| Cc1ccc2ccc(C)nc2c1 | 15.8% | -23.7% | -5.85% | 7.15% | 18.2% | -22.9% |
| NC(=O)C(=O)c1ccccc1 | -6.65% | -27.1% | -2% | -3% | -19.6% | -19.7% |
| Cc1ccc(C)c(NC(=O)C(=O)C2C(=O)N(c3ccccc3)N=C2N)c1 (stereo unspecified) | -38.5% | -29.4% | -1.25% | 1.9% | -26.4% | -14% |
| Cc1ccc(S(=O)(=O)Nn2c(O)c(C#N)c(-c3ccc([N+](=O)[O-])cc3)c(C#N)c2=O)cc1 | 4.8% | 6.9% | -7.9% | 15.6% | -13.2% | -8.8% |
| CSc1cc(=O)[nH]c(=O)[nH]1 | 16.9% | 3.1% | 4.2% | 22.4% | 3.8% | 10.8% |
| COc1cc2c(cc1O)CN1Cc3cc(O)c(OC)cc3C2C1 | -4.95% | 2.35% | -9.1% | -20.9% | -10% | 13.3% |
| CCCC(=O)OCc1ccccc1 | 14.4% | 11.9% | -6.9% | -15.8% | -5.15% | -7.85% |
| CCOc1ccc(C(C)c2cc3c(cc2OCCO)OCO3)cc1 (stereo unspecified) | 28.6% | 29.2% | 69% | 59.9% | -29.6% | 68.5% |
| O=C(O)C1Cc2c([nH]c3ccccc23)C=N1 (stereo unspecified) | 27.9% | 11.9% | -2.3% | 22.2% | 16.4% | 33.8% |
| C1=Nc2ccccc2/C1=C/c1ccc2c(c1)OCO2 | 24.3% | 11.7% | -6.9% | -55.6% | 8.85% | 8.5% |

| Structure (SMILES) | growth inhibition [1] | growth inhibition [2] | growth inhibition [3] | growth inhibition [4] | growth inhibition [5] | growth inhibition [6] |
| --- | --- | --- | --- | --- | --- | --- |
| CC(O)CNCc1ccc(N(C)C)cc1 (stereo unspecified) | -15.8% | 0.4% | 6.8% | -8.85% | -4.65% | 13.7% |
| CC(C)CC1OCC(C)(C)CO1 | -0.6% | -12.4% | -11.3% | -7.05% | -7.9% | -9.8% |
| CC(=O)N(C)c1ccc(NC(=O)Cc2ccccc2)cc1 | 12.7% | 22.7% | 23.6% | 9.95% | 35.5% | -2.35% |
| COc1ccc(OC)c(/C=C2/C(=O)N(c3ccccc3)N=C2C)c1 | -7.55% | -1.25% | 5.6% | -1.85% | 15.5% | 4.75% |
| O=C(O)C1C2C=CC(O2)C1C(=O)NCc1ccccn1 (stereo unspecified) | -3.5% | -26.5% | -7.3% | -22.6% | -37% | 9.85% |
| CCOC(=O)c1c(C)nc(C)c(C(=O)OCC)c1-c1ccnc2ccccc12 | 0.9% | -15.9% | 17.4% | -13% | -3.95% | 5.1% |
| O=C(CCc1cc(-c2ccc(F)cc2)n[nH]1)N(Cc1ccccc1)Cc1ccccc1 | -20.1% | 11.2% | -27.8% | 2.25% | -20.2% | -9% |
| CCC(C)C(C(=O)OCCC[N+]1(C)CCCCC1)c1ccccc1 (stereo unspecified) | 49.9% | -6.75% | 18.2% | -4.4% | 5.75% | 14% |
| COc1ccc2nc(NCN3C(=O)c4ccccc4C3=O)sc2c1 | 5.05% | -4.05% | -19.1% | 26.9% | 9.9% | -5.5% |
| Cn1c(=O)n2c(-c3ccccc3)c(-c3ccccc3)n2c1=O | 6.85% | -19.6% | -23.8% | 0.5% | -25.9% | -28.9% |
| Cc1coc2c1C1OC(=O)C3(C/C=C\C(C)C2)OC13 (stereo unspecified) | 0.15% | -32.6% | -2.55% | -6.3% | -13.9% | -5.95% |
| Cn1c2ccccc2c2ccc3c(c21)C(=O)C(c1ccccc1)=CC3=O | 19.7% | -21.2% | -10.3% | 17.6% | -28.3% | -5.85% |
| CC(C)NC(=O)C1C2CCC(C2)C1C(=O)NC(C)C (stereo unspecified) | 3.55% | -1% | 2.35% | -28.4% | -0.3% | -7.25% |
| CC(O)C(C)C(N)C(=O)O (stereo unspecified) | 3.7% | 2% | -1.05% | -0.85% | -0.3% | 18.4% |
| O=c1[nH]cc(COCC(F)(F)C(F)(F)C(F)(F)C(F)F)c(=O)[nH]1 | -1.35% | -14.9% | -3.7% | 0.5% | -17.5% | 1.2% |
| NNc1ccc(S(=O)(=O)O)cc1Cl | 8.35% | -14.4% | 3.05% | 4.7% | 15.7% | 2.45% |
| COC(=O)c1cc(C)nc(Cl)c1C(=O)O | 1.55% | 4.95% | -2.2% | 0% | -2.05% | -5.9% |
| O=C(Cn1cc[n+](CC(=O)c2ccccc2)c1)c1ccccc1 | -5.45% | 4.7% | -4% | -36.6% | 6.05% | 63.4% |
| CC(c1ccccc1)c1ccc2ccccc2c1C(=O)O (stereo unspecified) | 39.8% | 43.2% | 42.6% | 82% (active) | 29.6% | 64.8% |
| N#CC(NC(=O)NCCCl)c1ccccc1 (stereo unspecified) | -8.8% | -12.2% | -1.4% | -41.1% | 11.4% | 2.6% |

— PubChem BioAssay (NCI)
